The record followed here is PubChem BioAssay (EPA / NIEHS).

Calls of active or inactive are those of the source. Rule for the calls: active = hit-call score of the fitted dose curve at least 0.9, where 1 is the maximum; inactive = score below 0.9.

The assay in a line: ATG_M_61_CIS: Attagene CIS-FACTORIAL HepG2 Assay for M61 Transcription Factor (Internal Marker) (AID 2282937). Conditions: HepG2 Attagene CIS-FACTORIAL M61 internal marker reporter; actives raise or lower the signal. The method in brief: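 Readout: fluorescent reporter mRNA fragments resolved by capillary electrophoresis after RT-PCR. Transiently transfected human HepG2 cells carried MRTU constructs reporting endogenous TF activity; 24 h chemical exposure; gain or loss of signal fitted relative to DMSO.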
In the case of `O=C(N[C@@H](Cc1ccccc1)[C@@H](O)C(=O)N1C[C@@H](O)[C@@H](O)C1)c1cc2cc(Cl)ccc2[nH]1`, the outcome was inactive.
The same measure for `CCCCCCCCCCCCCCCC`: “inactive”; for `Cc1ccc(C)c(C)c1`: “inactive”.
The same measure for `C=CCOC(=O)c1ccccc1C(=O)OCC=C`: “inactive”.
To `CCCCCCCCCCC` belongs “inactive”.
`COc1cc(-c2nc(NC(=O)c3cc4cc(C)cc(C)c4n3CC(=O)O)sc2CCC2CCCCC2)c(OC)cc1Cl`: the result was inactive.
The same measure for `Cc1cc(NC(=O)C(=O)O)cc(C)c1Oc1ccc(O)c2c1CCC2`: “inactive”; for `O=C(OCCCCCOC(=O)c1ccccc1)c1ccccc1`: “inactive”; for `COC(=O)c1ccc(O)cc1`: “inactive”.
To `CCCCCCCC=O` belongs “inactive”.
The same measure for `CCCCC(CC)COC(=O)CC(C(=O)OCC(CC)CCCC)S(=O)(=O)O` (stereo not given): “inactive”; for `C[Si]1(C)O[Si](C)(C)O[Si](C)(C)O[Si](C)(C)O1`: “inactive”; for `C=CCc1ccc(O)c(OC)c1`: “inactive”.
As for `NS(=O)(=O)c1cc2c(cc1Cl)NCNS2(=O)=O`, the compound was classed as inactive.
The same measure for `COc1cc(/C=C/C(=O)CC(=O)/C=C/c2ccc(O)c(OC)c2)ccc1O`: “inactive”; for `CCOC(=O)CCC(=O)OCC`: “inactive”.
To `CC(CO)OC(C)CO` (stereo not given) (tested in a mixture with another compound) belongs “inactive”; to `O=C(O)CCCCC(=O)O`, “inactive”.
With `Cc1cc(=O)[nH]c(=S)[nH]1`, the result was inactive.
The same measure for `Cc1nc(-c2ccc3c(c2)CCN(CCC2CCC(NC(=O)/C=C/c4ccc(F)cc4)CC2)CC3)no1` (stereo not given): “inactive”.
With `Oc1ccc2c(c1)OC[C@@H](N1CCC(O)(c3ccc(F)cc3)CC1)[C@H]2O`, the outcome was inactive.
As to `NCC1(Cc2noc(=O)[nH]2)CCCCC1`, the call was inactive.
Take `NCCO`: the outcome was inactive.
Consider `CC1=C(/C=C/C(C)=C/C=C/C(C)=C/CO)C(C)(C)CCC1`, for which the compound was classed as inactive.
The same measure for `Cc1cccc([N+](=O)[O-])c1C`: “inactive”.
The same measure for `CCCCCCCCCCCCCO`: “inactive”; for `Cc1ccc(C(C)C)c(O)c1`: “inactive”; for `Nc1ccc(S(=O)(=O)c2ccc(N)cc2)cc1`: “inactive”.
Consider `Nc1nc(N)c2nc(CNc3ccc(C(=O)N[C@@H](CCC(=O)O)C(=O)O)cc3)cnc2n1`, for which the outcome was inactive.
To `CCCCc1ccc2c(n1)[C@@H](c1ccc(OC)cc1C[C@H](C)C(=O)O)[C@H](C(=O)O)[C@H]2c1ccc2c(c1)OCO2` belongs “inactive”.
